This is a sample that favours compounds with a hit; in the whole collection about 2.6% have one here.
H9c2 protect – protects H9c2 cardiomyocytes from peroxide injury. protection from H2O2 cell death, % at 20 µM. 360,000 tested, 0.63% active. AID 588492. H2O2 injury protection, ATPLite, 2 h;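 active = compounds giving at least 50% protection of heart cells from peroxide-induced death in the single-dose screen, raw or plate-pattern-corrected value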
697 NFkB inh – lowers PMA/ionomycin-induced NF-kB signal in 697 B cells; 697 B-cell NF-kB luciferase reporter, 16 h; inhibition, % at 4 µM; 330,000 tested, 0.33% active; AID 435022; in the data active = inhibition above about 35%
H9c2 TAG inh – triacylglycerol accumulation inhibition; H9c2 cells, Nile Red lipid (TAG) fluorescence; cells loaded with 200 µM oleic acid; inhibition, % at 12.5 µM; 230,000 tested, 0.66% active;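 active = pattern-corrected inhibition of lipid staining of at least 50% with the nuclear-stain viability signal not falling by more than 50%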
NR2F2 inh – NR2F2 (human) inhibition, primary screen; AID 686940; 370,000 tested, 0.7% active; inhibition, % at 8.6 µM; HEK293T NGFI-A luciferase reporter, luminescence; P24468;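 active = inhibition above a per-plate cutoff, mean inhibition of test wells between control levels plus 3 SD, cut at about 38% in these data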;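 also: cells cotransfected with COUP-TFII expression vector driving the NGFI-A reporter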
Target sequence (P24468 whole entry, looked up): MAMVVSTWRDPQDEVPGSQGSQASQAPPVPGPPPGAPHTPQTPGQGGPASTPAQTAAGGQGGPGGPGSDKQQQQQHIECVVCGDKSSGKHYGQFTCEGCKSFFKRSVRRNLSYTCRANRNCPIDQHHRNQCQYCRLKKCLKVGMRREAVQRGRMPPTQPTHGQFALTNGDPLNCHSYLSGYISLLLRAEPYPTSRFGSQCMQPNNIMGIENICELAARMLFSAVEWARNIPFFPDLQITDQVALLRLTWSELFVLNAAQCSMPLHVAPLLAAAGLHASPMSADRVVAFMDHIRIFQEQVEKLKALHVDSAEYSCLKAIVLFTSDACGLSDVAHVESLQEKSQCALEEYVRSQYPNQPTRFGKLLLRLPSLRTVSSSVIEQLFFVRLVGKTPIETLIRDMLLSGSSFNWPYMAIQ
Gli-Sufu antag – blocks Gli-Sufu signaling in a luciferase reporter; 340,000 tested, 0.74% active; inhibition, % at 5 µM; Sufu-KO-LIGHT fibroblasts, Gli luciferase reporter luminescence; AID 588413;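 active = inhibition above about 55%, limit read from the data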
Jurkat NFkB inh – inhibitors of the PMA/ionomycin-induced NF-kB reporter in Jurkat cells. inhibition, % at 4 µM. PMA/ionomycin-induced NF-kB luciferase reporter, luminescence. 330,000 tested, 0.53% active; in the data active = inhibition above about 50%
Gli-Sufu confirm – Gli-SUFU antagonism confirmation, single concentration | inhibition, % at 5 µM | 2,500 tested, 40% active | Sufu-KO-LIGHT cells, Gli luciferase reporter, luminescence | shares compounds with Gli-Sufu antag;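 active = mean inhibition at 5 µM reaching about 45%, limit read from the data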
SufuKO cytotox – cytotoxicity counter-screen for Gli-SUFU antagonists. Sufu-KO-LIGHT cells cytotoxicity, ATP luminescence. shares compounds with Gli-Sufu antag. cytotoxicity, % at 5 µM. 2,500 tested, 32% active;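 active = mean cytotoxicity at 5 µM above about 25%, limit read from the data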;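 also: cells exposed to compound overnight for roughly 16 to 18 hours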
Wnt3a counter – Wnt3a reporter inhibition counter-screen. inhibition, % at 6.25 µM. Wnt-LIGHT cells, Wnt3a-driven luciferase reporter, luminescence. shares compounds with Gli-Sufu antag. 2,500 tested, 20% active;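 active = mean inhibition above about 25%, limit read from the data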
A number is an active result; 0 = inactive; - = no result given; ! = not confirmed by another sample.

SMILES | H9c2 protect | 697 NFkB inh | H9c2 TAG inh | NR2F2 inh | Gli-Sufu antag | Jurkat NFkB inh | Gli-Sufu confirm | SufuKO cytotox | Wnt3a counter
COc1ccc(-c2cnnc(N/N=C/c3ccc(OC)c(OC)c3)n2)cc1 | 0 | 0 | - | 0 | 0 | 0 | 0 | 0 | 0
COc1ccc(-c2nc3ccccn3c2NCc2ccc3c(c2)OCO3)cc1 | 0 | 0 | 0 | 0 | 0 | 0 | - | - | -
Oc1ccc(-c2nc3ccc4ccccc4c3c3c2CCC3)cc1O | 88.0 | 0 | - | 0 | 56.0 | 0 | 0 | 0 | 0
Nc1cc(Cl)nc(N/N=C/c2ccccc2[N+](=O)[O-])n1 | 0 | 0 | 0 | 0 | 0 | 0 | - | - | -
Cc1ccc(S(=O)(=O)N2CCN(C(=O)C3CCN(c4ncnc5sc(C)c(C)c45)CC3)CC2)c(C)c1 | 0 | - | 0 | 0 | 66.5 | - | 60.4 | 0 | 0
CCOC(=O)c1ccc(NC(=O)c2ccc[n+]([O-])c2)cc1 | 0 | 0 | - | 0 | 57.8 | 0 | 0 | 0 | 0
Cc1cc(C)c(CN2CCN(C(=O)Cn3cc(C)c(=O)[nH]c3=O)CC2)c(C)c1 | - | - | - | 0 | - | - | - | - | -
Nc1nc2c(ncn2[C@@H]2O[C@H](C(=O)NCC(c3ccccc3)c3ccccc3)[C@@H](O)[C@H]2O)c(=O)[nH]1 | - | - | - | 0 | - | - | - | - | -
CCc1nnc(NC(=O)C(C)C)s1 | 0 | 0 | 0 | 0 | 93 | 0 | 0 | 0 | 0
CC(=O)N1CCOc2ccc(S(=O)(=O)NC(C)c3ccccc3)cc21 (stereo not drawn) | 0 | 0 | - | 0 | 61.0 | 0 | 0 | 0 | 0
C[C@@H]1O[C@@H](n2c3ccc(Cl)cc3c3ccc4c5cc(Cl)ccc5[nH]c4c32)[C@H](O)[C@H](O)[C@H]1O | - | - | - | 0 | - | - | - | - | -
Cc1nc2ccccc2c2oc(C(=O)NC3CC3)cc12 | 0 | 0 | 0 | 0 | 0 | 0 | - | - | -
CC1(C)Cc2c(sc3nc(SCC(=O)NCc4ccco4)n(-c4ccccc4)c(=O)c23)CS1 | 0 | 0 | 0 | 0 | 0 | 0 | - | - | -
CCOC(=O)N1C(=O)C[C@](Sc2ccc(OC)cc2)(C(=O)N2CCCC2)[C@H]1c1ccc(OC)cc1 | - | - | - | 0 | - | - | - | - | -
COc1ccc(/C=N\N2CCN(Cc3ccccc3Cl)CC2)cc1 | 0 | 0 | 0 | 0 | 0 | 0 | 0 | 0 | 0
COCCN(C(=O)CSc1nnc(-c2ccccc2F)n1N)c1c(N)n(Cc2ccccc2)c(=O)[nH]c1=O | 0 | 0 | - | 0 | 0 | 0 | 0 | 0 | 0
CCCCCCc1cc2cc(C(=O)Nc3ccccc3)c(=O)oc2cc1O | 0 | 0 | - | 0 | 73 | 0 | 64 | 30 | 79
CNc1ccccc1C(C)(C)c1cc(-c2cccc(Br)c2)no1 | 0 | 0 | 0 | 0 | 71 | 0 | 75 | 0 | 26
CCCC[C@H]1C2CC(OC(=O)NCc3ccc(Cl)cc3)C(C2)[C@H]2CCCCN21 (stereo partly drawn) | - | - | - | 0 | - | - | - | - | -
CN(C(=O)C1CCN(c2cncnc2)CC1)C1CCCCC1 | - | - | - | 0 | - | - | - | - | -
O=[N+]([O-])c1ccc(N/N=C/c2sc(N3CCOCC3)nc2-c2ccccc2)c(S(=O)(=O)Nc2ccccc2Cl)c1 | 0 | - | - | 0 | 69 | - | 81 | 0 | 60
O=C(c1ccc(Cl)cc1)c1ccc(OCC(=O)N2CCOCC2)cc1 | 0 | 0 | 0 | 0 | 69 | 0 | 0 | 0 | 0
CCOC(=O)c1c(C2COc3ccccc3O2)csc1N (stereo not drawn) | 0 | 0 | - | 0 | 0 | 0 | 0 | 29 | 0
C=CCn1c(N)c(C(=O)OC(C)(C)C)c2nc3ccccc3nc21 | 0 | 0 | 0 | 0 | 0 | 0 | - | - | -
Cc1ccccc1CS(=O)(=O)Cc1ccc(C(=O)Nc2cccc(Cl)c2F)o1 | - | - | - | 0 | - | - | - | - | -
COc1ccc(C2C3=C(CC(C)(C)CC3=O)Nc3c2c(=O)n(C)c(=O)n3C)cc1OC (stereo not drawn) | 0 | 0 | 0 | 0 | 58 | 0 | 0 | 29 | 0
CCC(NC(=O)NCc1ccccc1)(C(F)(F)F)C(F)(F)F | 0 | 0 | - | 0 | 0 | 0 | 0 | 27 | 0
CN(C)CCCNC(=O)c1c(N)[nH]c(C(=O)c2ccc(Br)cc2)c1-c1ccc(Br)cc1 | - | - | - | 0 | - | - | - | - | -
